TbPYK inhibitor: blocks Trypanosoma brucei pyruvate kinase; TbPYK enzyme, Kinase-Glo Plus ATP luminescence, 45 min; Potency, µM (top dose mostly 76.8 µM), most hits filed as inhibitors; 410,000 compounds, 0.12% hits; AID 624173; further: nearly all actives have a fitted effect of over 50% in size
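Enzyme and substrate buffer are dispensed first and compound is pin-transferred. ADP at 130 uM final then starts the reaction, which runs 45 min at room temperature. Detection reagent is added for 10 min before luminescence is imaged.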
Giardia FBPA inh: blocks Giardia fructose-bisphosphate aldolase activity | A8B2U2 | purified Giardia FBPA | Potency, µM (series often up to 59.6 µM), usual class: inhibitors | 290,000 compounds, 0.71% hits | AID 2451; further: nearly all actives have a fitted effect of over 55% in size
Target sequence (A8B2U2 whole entry, looked up): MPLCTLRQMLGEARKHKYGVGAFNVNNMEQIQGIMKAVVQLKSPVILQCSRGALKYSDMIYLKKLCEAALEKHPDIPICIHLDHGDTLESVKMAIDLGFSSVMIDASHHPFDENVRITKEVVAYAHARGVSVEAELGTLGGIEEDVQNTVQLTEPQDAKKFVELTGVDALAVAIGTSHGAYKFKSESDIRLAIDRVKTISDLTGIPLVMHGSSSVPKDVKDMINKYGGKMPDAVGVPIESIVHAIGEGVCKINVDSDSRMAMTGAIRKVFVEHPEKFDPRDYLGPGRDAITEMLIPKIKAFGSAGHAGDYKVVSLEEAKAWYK
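40 nM FBPA preincubated 10 min at RT with compound (up to 57.5 uM final), then substrate plus GAPDH/TPI/NAD/arsenate coupling and diaphorase/resazurin added. Fluorescence read after 20 min at RT, 525/598 nm.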
LmPK inhibitor: LmPK (Leishmania mexicana) enzyme inhibition. AID 1721. purified LmPK, Kinase-Glo ATP luminescence, 1 h. 290,000 compounds, 0.37% hits. Potency, µM (series often up to 57.5 µM), usual class: inhibitors. Q27686
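Kinase-Glo luminescence read after 1 h RT reaction of 0.1 nM LmPK with 0.5 mM PEP and 0.1 mM ADP. Activity scaled between uninhibited and enzyme-free controls.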
CHX counter: counter-screen hit for Shiga toxin inhibitors, cycloheximide; 300,000 compounds, 12% hits; cell reporter, cycloheximide protein synthesis inhibition counterscreen; max response, %; in the data active means max response mostly above about 13%, no sharp cut-off; inactive means mostly below about 14%; further: read at 38.3 µM for the half of the compounds with a filed dose
Shiga toxin inh: inhibitors of Shiga toxin in Vero cells; 290,000 compounds, 9.2% hits; inhibition, % at 38.7 µM; Vero cells, Shiga toxin protein synthesis inhibition reporter; in the data active means inhibition mostly above about 28%, no sharp cut-off; inactive means mostly below about 43%
RE007 growth inh: less growth of the S. pombe RE007 Vpr strain. AID 651644. S. pombe RE007 Vpr strain, BacTiter-Glo ATP luminescence, 24 h. Potency, µM (titrated, usually from 92.2 µM), actives largely listed as inhibitors. 360,000 compounds, 0.21% hits; active means well fitted falling curve with a large enough effect; inconclusive means small, poorly fitted or top-dose-only effect; inactive means no such curve, though single readings can be large or run the other way; further: nearly all actives have a fitted effect of over 50% in size
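Fission yeast RE007 carrying one integrated HIV-1 vpr copy, seeded at OD 0.01 in PMG+AL medium with 23 nL pinned compound. Grown 24 h at 30 degrees; viability read by BacTiter-Glo luminescence after 5 min.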
Numbers stand for hits; . = inactive; ? = inconclusive; / = no result given; [ ] = dose if it differs, or a comment. Only a selection was taken, and hits are over-represented in it overall. Unless noted, the call rests on the fitted dose curve; in most records, active means well fitted curve in the direction sought with a large enough effect; inconclusive means small, poorly fitted or top-dose-only effect, or another doubt; inactive means no such curve, though single readings can be large; an effect the other way counts as inactive or inconclusive.

SMILES	TbPYK inhibitor	Giardia FBPA inh	LmPK inhibitor	CHX counter	Shiga toxin inh	RE007 growth inh
CCN1CCN(CC(=O)Nc2nc3ccc(OC)cc3s2)CC1	.	?	.	.	.	.
O=C(Cc1nc2ccccc2[nH]1)c1ccc([N+](=O)[O-])cc1	.	.	.	29	60	.
O=C(CCCOc1ccc(Cl)cc1)N1CCOCC1	.	.	.	.	30	.
COCC(=O)N(Cc1cc2cc(OC)ccc2[nH]c1=O)c1ccccc1	.	.	.	16	.	.
O=C1C=C(Nc2cccc3cccnc23)c2ccccc2C1=O	.	1.58µM	.	.	.	.
COc1cc(OC)cc(C(=O)N=c2sc3ccccc3n2C)c1	.	.	.	29	33	.
CCOC(=O)c1sc(N)c(C(=O)OC)c1C	.	.	.	33.1	64.2	.
Cc1ccc(-n2nc(C)c3nc(CCC(=O)Nc4ccc(F)cc4)c(=O)n(C)c32)cc1	.	/	/	/	/	/
NNC(=O)c1sc(-c2ccccc2)cc1N	.	.	.	18.9	49.9	.
COc1ccc(C2(CNC(=O)C(=O)Nc3ccc(C)c(Cl)c3)CCCC2)cc1OC	.	/	/	/	/	/
O=C(CCc1nnc(-c2ccccc2)o1)NCc1cc(F)ccc1F	.	.	.	16.8	.	.
COCCCNC(=O)c1ccc2c3c(onc13)-c1ccccc1C2=O	.	0.889µM	.	35.1	69.4	.
NC(CC(=O)Nc1ccc(Oc2cc(F)c(F)cc2Br)cc1)C(=O)O (configuration not stated)	/	?	/	.	.	/
Cc1cccc(OCC(=O)Nc2ccc(C(=O)Nc3ccccc3C(=O)O)cc2)c1	.	/	/	/	/	.
O=C1CCCC/C1=C\Nc1ccc(O)cc1	.	?	.	41.4	64.1	.
CCC1CC=CC2C1C(=O)N(Cc1ccccc1)C2c1ccc(OC)c(Cl)c1 (configuration not stated)	/	.	/	.	.	/
COc1ccc([C@H]2c3cc(OC)c(OC)cc3C[C@@H](C)[C@@H]2C)cc1OC	/	.	/	/	/	/
COc1cc(C(=O)Nc2ccc(NC(=O)c3cccc(Cl)c3)nc2)cc(OC)c1OC	.	.	.	.	.	.
Cc1cccc(CCNC(=O)CN(c2ccc(C(C)C)cc2)S(=O)(=O)c2c(C)nn(C)c2C)c1	.	/	/	/	/	/
O=C(O)c1cc(N/N=C/c2cccc3ccccc23)ccc1Cl	.	.	.	102.8	114.2	.
Cc1ccc(-n2ncc3c(=O)n(CC#N)cnc32)cc1C	.	.	.	65	.	.
COc1ccc(-c2nc3n(c2C)Cc2ccccc2-3)cc1	.	.	.	39	130	.
CCCCC(CC)CNC(=O)CN(C)S(=O)(=O)c1ccc2c(c1)c(=O)n(C)c(=O)n2C (configuration not stated)	.	/	/	/	/	/
O=C(COc1ccc(Cl)cc1Cl)NC(=O)N1CCCCC1	.	.	.	45.5	67.2	.
Cc1ccc(NC(=S)Nc2ccc3cn[nH]c3c2)cc1C	.	.	.	.	.	.
SMILES	TbPYK inhibitor	Giardia FBPA inh	LmPK inhibitor	CHX counter	Shiga toxin inh	RE007 growth inh
O=C(O)c1ccc(Nc2ncnc3ccccc23)cc1	.	.	.	16	.	.
Cc1ccc(N(C(=O)c2cccc(C)c2)S(=O)(=O)c2ccc(Cl)cc2)cc1	.	/	/	/	/	/
CN1CC(C(=O)c2ccc(F)cc2)C(c2ccc(F)cc2)C1 (configuration not stated)	.	.	.	.	.	.
CN(C)/C=N/c1c(C#N)cnn1-c1nc2ccccc2s1	.	.	.	44	87	.
O=C(COc1ccc(Cl)cc1Cl)NC(=S)Nc1ccccc1C(=O)O	/	.	.	22.6	34.8	/
COc1cc(OC)cc(C(=O)N2CCC(c3ccncc3)CC2)c1	.	/	/	/	/	/
CC1CCCC(C)N1C(=O)c1cc(-c2ccc3c(c2)OCO3)on1 (configuration not stated)	.	.	.	54	78	.
C#CCOc1coc(COC(=O)c2ccccc2)cc1=O	.	.	.	23	.	.
Cc1ccc(-n2c(SCC(=O)N3CCN(c4ccccn4)CC3)nnc2N2CCCC2)cc1	.	/	/	/	/	.
O=C(Nc1cccc2cccnc12)c1ccc(F)cc1	.	/	/	35.5	64.2	/
COCc1cc(=O)n2[nH]c(-c3ccc(C)cc3)cc2n1	.	.	.	37	72	.
O=C(c1cc(-c2ccccc2O)on1)N1CCCCC1	.	/	/	/	/	/

High-throughput results (PubChem)
